In assay [1] the target is T1, Inhibitor of nuclear factor kappa-B kinase subunit epsilon (Homo sapiens) (UniProt Q14164).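 Also: reported values are averaged percent inhibition figures against human IKKε.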
T1 sequence (whole entry): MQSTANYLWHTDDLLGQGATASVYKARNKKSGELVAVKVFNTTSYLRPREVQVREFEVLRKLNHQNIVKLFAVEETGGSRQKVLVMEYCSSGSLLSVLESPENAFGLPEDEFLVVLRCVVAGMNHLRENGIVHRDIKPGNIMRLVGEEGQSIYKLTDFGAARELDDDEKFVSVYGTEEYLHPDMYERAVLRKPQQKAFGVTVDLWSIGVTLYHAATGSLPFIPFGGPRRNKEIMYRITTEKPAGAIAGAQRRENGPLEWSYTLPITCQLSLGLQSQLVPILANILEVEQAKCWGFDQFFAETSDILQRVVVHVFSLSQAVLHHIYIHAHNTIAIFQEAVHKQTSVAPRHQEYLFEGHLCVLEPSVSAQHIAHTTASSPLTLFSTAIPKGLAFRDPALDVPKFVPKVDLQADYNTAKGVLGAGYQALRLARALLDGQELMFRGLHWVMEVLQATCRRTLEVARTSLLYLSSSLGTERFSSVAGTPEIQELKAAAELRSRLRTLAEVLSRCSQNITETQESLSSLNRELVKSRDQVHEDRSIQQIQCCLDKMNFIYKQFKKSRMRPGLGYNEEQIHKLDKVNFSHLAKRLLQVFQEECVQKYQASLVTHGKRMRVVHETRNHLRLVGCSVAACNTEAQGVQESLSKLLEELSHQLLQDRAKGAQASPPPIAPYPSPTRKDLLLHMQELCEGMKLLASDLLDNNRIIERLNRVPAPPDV
The conditions noted are these: at 1 µM.

For assay [2], the target named is T2, Serine/threonine-protein kinase Nek1 (Homo sapiens) (UniProt Q96PY6).
T2 sequence (whole entry): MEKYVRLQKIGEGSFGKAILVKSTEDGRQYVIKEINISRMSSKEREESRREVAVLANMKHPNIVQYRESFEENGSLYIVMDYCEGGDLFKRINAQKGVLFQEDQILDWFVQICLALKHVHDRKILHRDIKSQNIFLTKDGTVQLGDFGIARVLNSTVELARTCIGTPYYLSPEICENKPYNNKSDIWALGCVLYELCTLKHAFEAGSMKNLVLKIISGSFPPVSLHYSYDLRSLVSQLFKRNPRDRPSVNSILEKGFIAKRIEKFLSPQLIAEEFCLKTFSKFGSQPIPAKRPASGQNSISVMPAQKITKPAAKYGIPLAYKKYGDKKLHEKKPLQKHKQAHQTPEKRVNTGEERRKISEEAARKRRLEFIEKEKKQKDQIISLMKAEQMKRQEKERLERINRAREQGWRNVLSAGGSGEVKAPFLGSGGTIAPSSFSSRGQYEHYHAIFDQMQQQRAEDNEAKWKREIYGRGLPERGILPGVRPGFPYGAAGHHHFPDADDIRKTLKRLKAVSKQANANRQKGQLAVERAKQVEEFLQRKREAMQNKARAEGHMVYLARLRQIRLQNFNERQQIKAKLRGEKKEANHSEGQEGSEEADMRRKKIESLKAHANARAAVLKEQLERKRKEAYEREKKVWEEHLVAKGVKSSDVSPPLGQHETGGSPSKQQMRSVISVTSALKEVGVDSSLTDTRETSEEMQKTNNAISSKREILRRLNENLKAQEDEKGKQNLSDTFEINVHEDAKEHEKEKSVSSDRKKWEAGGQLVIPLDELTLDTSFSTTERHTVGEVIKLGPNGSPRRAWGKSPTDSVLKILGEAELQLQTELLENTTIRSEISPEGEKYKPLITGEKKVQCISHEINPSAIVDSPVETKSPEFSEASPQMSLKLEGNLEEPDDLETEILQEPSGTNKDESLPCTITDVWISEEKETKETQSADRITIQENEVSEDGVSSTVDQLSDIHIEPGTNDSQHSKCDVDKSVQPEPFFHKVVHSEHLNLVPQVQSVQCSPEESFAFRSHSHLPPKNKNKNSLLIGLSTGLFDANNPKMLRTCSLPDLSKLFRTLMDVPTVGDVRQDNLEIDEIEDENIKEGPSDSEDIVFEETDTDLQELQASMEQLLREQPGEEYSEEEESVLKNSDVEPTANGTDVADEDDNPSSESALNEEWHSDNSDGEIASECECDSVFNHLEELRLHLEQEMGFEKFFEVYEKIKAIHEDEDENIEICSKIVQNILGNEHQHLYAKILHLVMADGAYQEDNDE
The conditions noted are these: at 0.1 µM.

For assay [3], the target named is T2, Serine/threonine-protein kinase Nek1 (Homo sapiens). The following applies: at 1 µM.
In assay [4] the target is T3, Serine/threonine-protein kinase Nek2 (Homo sapiens) (UniProt P51955).
T3 sequence (whole entry): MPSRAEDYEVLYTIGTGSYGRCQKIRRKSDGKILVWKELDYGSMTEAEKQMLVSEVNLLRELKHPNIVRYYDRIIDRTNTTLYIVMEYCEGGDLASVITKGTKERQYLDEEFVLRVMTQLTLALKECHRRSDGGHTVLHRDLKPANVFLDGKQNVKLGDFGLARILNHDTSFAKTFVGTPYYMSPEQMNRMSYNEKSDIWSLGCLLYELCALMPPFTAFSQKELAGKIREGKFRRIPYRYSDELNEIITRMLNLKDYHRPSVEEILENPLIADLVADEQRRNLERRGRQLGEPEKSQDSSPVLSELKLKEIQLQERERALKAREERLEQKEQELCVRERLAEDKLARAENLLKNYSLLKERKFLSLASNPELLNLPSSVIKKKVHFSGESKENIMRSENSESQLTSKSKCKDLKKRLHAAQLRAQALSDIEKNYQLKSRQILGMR
The conditions noted are these: at 0.1 µM.

The target of assay [5] is T3, Serine/threonine-protein kinase Nek2 (Homo sapiens). The following applies: at 1 µM.
The target in assay [6] is Serine/threonine-protein kinase Nek6 (Homo sapiens) (UniProt Q9HC98). The following applies: at 0.1 µM.
Chain of Serine/threonine-protein kinase Nek6 (Homo sapiens) (Q9HC98 whole entry): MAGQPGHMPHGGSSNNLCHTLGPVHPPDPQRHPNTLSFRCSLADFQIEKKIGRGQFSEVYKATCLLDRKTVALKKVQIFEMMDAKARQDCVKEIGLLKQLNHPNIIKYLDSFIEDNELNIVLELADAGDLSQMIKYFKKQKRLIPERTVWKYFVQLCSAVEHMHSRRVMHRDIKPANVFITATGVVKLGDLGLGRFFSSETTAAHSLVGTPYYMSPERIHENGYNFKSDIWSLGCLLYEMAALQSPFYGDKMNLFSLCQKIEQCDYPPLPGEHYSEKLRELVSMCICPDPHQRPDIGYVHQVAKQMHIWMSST
For assay [7] the target is unchanged. The following applies: at 1 µM.
Assay [8] deals with Serine/threonine-protein kinase Nek7 (Homo sapiens) (UniProt Q8TDX7). The conditions noted are these: at 0.1 µM.
Chain of Serine/threonine-protein kinase Nek7 (Homo sapiens) (Q8TDX7 whole entry, looked up): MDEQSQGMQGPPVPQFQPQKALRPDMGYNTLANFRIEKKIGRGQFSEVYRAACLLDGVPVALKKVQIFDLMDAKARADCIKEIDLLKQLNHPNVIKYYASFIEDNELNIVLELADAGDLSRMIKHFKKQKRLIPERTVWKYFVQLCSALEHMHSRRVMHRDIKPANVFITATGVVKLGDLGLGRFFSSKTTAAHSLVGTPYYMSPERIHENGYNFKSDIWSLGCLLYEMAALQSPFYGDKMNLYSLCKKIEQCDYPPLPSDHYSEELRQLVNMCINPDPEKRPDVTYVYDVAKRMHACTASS
For assay [9] the target is unchanged. The following applies: at 1 µM.
Assay [10] concerns the target T4, Serine/threonine-protein kinase Nek9 (Homo sapiens) (UniProt Q8TD19).
T4 sequence (whole entry): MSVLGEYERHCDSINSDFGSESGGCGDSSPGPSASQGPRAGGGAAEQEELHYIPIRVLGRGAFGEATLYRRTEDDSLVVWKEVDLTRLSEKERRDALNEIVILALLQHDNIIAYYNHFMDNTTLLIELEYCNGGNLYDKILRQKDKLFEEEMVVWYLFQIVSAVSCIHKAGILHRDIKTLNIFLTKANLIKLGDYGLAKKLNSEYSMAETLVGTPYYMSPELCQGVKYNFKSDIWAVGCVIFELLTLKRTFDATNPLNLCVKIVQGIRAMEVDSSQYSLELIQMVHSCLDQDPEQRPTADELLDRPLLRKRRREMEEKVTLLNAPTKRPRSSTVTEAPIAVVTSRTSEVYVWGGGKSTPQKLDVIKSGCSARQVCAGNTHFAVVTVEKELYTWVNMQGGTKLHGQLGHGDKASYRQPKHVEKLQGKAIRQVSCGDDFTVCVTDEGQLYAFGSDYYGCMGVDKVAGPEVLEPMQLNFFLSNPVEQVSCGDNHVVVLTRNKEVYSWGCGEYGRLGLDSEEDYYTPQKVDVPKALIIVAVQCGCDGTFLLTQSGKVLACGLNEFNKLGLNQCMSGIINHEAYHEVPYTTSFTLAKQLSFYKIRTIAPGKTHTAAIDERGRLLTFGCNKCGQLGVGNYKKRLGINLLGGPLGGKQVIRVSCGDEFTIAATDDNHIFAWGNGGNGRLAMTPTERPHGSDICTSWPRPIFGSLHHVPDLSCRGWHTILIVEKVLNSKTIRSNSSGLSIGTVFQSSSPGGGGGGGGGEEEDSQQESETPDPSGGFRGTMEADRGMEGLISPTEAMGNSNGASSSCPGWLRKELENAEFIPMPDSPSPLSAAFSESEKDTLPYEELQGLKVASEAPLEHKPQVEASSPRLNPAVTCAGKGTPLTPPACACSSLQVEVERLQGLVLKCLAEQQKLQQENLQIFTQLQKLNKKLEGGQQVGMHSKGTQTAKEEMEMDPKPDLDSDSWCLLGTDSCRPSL
The following applies: at 0.1 µM.

Assay [11] deals with T4, Serine/threonine-protein kinase Nek9 (Homo sapiens). The conditions noted are these: at 1 µM.
Assay [12] addresses Serine/threonine-protein kinase PLK1 (Homo sapiens) (UniProt P53350). The conditions noted are these: at 0.1 µM.
For assay [13] the target is unchanged. The following applies: at 1 µM.
For assay [14], the target named is T5, Dual specificity protein kinase TTK (Homo sapiens) (UniProt P33981).
T5 sequence (whole entry): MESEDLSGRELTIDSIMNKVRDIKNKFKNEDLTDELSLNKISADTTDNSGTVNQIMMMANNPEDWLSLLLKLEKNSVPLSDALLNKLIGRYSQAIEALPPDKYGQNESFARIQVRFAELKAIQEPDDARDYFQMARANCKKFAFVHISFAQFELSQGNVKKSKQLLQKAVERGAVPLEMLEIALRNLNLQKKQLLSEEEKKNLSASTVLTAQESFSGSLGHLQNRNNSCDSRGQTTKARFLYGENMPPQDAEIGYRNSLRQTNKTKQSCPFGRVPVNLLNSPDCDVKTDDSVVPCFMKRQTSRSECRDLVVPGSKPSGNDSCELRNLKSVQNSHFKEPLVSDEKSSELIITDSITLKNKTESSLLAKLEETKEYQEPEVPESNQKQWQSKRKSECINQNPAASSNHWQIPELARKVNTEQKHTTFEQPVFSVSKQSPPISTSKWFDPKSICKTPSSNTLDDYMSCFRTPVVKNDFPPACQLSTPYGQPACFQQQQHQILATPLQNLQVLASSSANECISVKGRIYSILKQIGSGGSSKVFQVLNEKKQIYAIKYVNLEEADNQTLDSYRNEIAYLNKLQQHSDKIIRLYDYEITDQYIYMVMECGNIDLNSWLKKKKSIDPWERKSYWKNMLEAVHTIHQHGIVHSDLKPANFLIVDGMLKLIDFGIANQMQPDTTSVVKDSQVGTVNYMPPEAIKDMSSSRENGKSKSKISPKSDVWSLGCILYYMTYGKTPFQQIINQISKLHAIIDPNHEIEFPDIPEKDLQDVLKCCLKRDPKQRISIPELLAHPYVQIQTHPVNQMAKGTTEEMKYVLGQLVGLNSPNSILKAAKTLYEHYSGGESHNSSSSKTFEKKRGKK
The following applies: at 0.1 µM.

Assay [15] relates to T6, Receptor-type tyrosine-protein kinase FLT3 (Homo sapiens), P36888 [D835Y].
T6 sequence (whole entry): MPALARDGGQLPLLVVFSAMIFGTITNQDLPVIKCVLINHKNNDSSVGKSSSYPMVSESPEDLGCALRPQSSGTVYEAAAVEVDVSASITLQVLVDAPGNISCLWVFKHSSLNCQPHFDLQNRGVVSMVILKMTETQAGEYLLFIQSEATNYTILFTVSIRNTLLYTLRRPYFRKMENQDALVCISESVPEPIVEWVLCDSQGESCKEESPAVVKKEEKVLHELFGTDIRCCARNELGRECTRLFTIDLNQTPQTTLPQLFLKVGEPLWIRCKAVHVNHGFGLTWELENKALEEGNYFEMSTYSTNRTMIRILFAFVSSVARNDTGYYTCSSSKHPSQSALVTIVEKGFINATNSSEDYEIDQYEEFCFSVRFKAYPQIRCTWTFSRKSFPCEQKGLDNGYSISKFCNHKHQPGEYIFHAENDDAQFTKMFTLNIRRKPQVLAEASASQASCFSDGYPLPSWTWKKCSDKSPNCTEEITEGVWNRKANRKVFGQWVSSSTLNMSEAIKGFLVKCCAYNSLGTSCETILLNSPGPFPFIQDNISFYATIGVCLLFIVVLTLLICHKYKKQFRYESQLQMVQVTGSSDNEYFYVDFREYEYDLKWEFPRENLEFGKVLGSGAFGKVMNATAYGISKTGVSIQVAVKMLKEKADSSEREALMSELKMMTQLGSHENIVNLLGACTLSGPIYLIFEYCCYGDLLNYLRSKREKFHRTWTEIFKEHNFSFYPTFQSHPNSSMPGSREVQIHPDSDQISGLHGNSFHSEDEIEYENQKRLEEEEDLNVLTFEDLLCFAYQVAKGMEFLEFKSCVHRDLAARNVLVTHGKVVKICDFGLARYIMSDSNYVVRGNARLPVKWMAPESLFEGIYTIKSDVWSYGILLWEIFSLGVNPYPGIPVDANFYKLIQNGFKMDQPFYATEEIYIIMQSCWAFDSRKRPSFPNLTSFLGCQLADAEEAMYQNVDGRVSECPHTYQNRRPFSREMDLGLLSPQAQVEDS
The following applies: at 1 µM.

Assay [16] deals with Vascular endothelial growth factor receptor 3 (Homo sapiens) (UniProt P35916). The following applies: at 0.1 µM.
Chain of Vascular endothelial growth factor receptor 3 (Homo sapiens) (P35916 whole entry): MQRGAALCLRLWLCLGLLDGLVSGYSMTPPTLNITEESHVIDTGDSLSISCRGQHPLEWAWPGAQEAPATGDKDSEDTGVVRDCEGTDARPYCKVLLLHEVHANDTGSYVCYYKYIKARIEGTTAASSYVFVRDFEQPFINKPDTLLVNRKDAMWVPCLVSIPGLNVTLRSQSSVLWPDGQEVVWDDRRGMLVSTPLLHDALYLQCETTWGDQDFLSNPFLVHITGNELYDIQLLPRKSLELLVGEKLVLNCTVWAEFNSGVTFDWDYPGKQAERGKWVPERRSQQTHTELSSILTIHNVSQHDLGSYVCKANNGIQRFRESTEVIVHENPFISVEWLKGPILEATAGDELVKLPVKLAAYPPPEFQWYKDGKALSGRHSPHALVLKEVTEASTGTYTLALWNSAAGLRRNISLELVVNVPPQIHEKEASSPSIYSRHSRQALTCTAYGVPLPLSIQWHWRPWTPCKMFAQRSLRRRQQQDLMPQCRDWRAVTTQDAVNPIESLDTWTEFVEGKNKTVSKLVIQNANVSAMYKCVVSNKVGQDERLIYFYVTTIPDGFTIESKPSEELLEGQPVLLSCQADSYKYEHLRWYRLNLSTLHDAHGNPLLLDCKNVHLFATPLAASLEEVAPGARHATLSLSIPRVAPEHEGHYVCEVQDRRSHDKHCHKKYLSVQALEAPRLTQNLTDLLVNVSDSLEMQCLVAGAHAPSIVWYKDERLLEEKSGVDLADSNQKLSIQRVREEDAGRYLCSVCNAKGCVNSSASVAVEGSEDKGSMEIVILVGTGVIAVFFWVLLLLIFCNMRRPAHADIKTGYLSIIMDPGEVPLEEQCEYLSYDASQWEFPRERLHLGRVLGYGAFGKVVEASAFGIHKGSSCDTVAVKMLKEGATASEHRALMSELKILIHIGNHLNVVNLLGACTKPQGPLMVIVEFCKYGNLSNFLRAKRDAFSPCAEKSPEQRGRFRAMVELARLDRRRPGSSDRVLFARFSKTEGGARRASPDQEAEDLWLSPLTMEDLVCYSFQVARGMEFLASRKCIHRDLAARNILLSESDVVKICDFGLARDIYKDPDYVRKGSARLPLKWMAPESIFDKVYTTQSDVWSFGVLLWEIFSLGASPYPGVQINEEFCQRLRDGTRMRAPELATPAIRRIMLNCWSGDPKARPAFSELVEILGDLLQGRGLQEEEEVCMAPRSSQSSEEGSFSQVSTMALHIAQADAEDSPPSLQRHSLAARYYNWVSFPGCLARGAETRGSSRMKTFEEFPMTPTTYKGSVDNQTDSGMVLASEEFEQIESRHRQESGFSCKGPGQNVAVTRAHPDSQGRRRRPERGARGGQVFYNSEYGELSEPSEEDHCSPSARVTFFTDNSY
Assay [17] has the same target. The following applies: at 1 µM.
In assay [18] the target is Macrophage colony-stimulating factor 1 receptor (Homo sapiens) (UniProt P07333). The following applies: at 0.1 µM.
Chain of Macrophage colony-stimulating factor 1 receptor (Homo sapiens) (P07333 whole entry): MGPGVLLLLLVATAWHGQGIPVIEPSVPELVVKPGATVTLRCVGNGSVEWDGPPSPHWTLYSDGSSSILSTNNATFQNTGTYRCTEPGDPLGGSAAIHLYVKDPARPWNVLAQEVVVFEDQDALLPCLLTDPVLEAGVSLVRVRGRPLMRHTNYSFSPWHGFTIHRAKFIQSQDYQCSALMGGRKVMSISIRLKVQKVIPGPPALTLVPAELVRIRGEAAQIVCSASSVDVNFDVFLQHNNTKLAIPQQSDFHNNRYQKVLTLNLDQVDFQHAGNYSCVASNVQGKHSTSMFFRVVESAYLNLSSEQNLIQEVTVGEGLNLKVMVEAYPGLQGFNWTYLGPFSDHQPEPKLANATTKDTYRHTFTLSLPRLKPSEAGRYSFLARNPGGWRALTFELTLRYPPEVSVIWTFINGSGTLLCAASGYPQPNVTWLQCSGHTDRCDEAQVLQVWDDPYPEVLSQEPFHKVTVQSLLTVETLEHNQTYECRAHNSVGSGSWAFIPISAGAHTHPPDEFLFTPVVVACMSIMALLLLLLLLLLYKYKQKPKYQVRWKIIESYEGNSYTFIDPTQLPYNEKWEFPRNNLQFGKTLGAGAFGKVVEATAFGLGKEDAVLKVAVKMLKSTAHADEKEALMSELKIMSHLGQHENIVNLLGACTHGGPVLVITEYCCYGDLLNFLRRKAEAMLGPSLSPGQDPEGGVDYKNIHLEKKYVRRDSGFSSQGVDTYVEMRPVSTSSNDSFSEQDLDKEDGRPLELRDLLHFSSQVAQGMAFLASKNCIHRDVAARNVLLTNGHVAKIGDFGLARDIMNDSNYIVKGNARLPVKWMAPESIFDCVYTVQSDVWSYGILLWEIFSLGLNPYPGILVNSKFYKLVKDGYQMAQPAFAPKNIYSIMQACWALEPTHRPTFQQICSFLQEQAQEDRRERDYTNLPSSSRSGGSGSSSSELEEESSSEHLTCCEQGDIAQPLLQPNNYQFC
For assay [19] the target is unchanged. The conditions noted are these: at 1 µM.
Assay [20] addresses Tyrosine-protein kinase Fyn (Homo sapiens) (UniProt P06241). The conditions noted are these: at 0.1 µM.

In general, inhibition refers to the change of the read-out against control, counted positive when it falls.

Chain of Serine/threonine-protein kinase PLK1 (Homo sapiens) (P53350 whole entry): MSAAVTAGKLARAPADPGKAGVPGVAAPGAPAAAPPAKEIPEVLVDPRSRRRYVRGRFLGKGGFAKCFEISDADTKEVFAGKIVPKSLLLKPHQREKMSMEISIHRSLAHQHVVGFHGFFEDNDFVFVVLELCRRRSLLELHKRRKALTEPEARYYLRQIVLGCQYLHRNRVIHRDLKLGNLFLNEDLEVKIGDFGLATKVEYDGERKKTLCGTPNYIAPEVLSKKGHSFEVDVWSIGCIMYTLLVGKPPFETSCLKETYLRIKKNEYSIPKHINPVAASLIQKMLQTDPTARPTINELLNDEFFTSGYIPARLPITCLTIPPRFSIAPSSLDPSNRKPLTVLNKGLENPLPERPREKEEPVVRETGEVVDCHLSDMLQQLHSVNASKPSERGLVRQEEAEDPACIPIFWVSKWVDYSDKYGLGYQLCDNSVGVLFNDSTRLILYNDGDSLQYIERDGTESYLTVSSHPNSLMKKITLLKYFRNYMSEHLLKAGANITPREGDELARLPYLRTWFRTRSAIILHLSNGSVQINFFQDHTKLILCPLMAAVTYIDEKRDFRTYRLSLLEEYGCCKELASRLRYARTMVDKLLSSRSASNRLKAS
Chain of Tyrosine-protein kinase Fyn (Homo sapiens) (P06241 2-537 limits assumed): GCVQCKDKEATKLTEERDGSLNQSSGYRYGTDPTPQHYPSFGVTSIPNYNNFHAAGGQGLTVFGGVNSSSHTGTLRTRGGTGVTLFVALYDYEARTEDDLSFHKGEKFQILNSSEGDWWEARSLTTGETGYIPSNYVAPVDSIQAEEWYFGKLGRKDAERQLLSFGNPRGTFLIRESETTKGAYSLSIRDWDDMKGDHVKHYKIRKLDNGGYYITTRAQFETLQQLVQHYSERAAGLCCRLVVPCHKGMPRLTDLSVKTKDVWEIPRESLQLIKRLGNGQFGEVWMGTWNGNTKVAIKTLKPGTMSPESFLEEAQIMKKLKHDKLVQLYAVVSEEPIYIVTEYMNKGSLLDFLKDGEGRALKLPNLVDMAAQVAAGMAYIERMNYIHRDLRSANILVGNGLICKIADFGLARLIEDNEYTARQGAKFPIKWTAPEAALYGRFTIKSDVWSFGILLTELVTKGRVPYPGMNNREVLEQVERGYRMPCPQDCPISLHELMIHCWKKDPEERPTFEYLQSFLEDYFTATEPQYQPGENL

On to `CN1CCN(C(=O)c2ccc(NC(=O)Nc3ccc(N(C)c4ccnc(Nc5ccc(CS(C)(=O)=O)cc5)n4)cc3)cc2)CC1`, for which the inhibition in [1] worked out at 14.2%; in assay [2], 5.21%; in assay [3] it was 29.1%; in assay [4], 2.78%; in assay [5], 3.14%; in [6], 1.8%. Further, the inhibition is -1.02% in assay [7]; 2.05% in assay [8]; 5.08% in assay [9]; 6.54% in [10]; 30.1% in [11]; 2.98% in assay [12]. The inhibition was determined as 3.2% in [13]; 2.87% in assay [14]; 25.1% in assay [15]; 8.95% in [16]; 37.5% in assay [17]; 87.7% in [18]. Also, the figures for the inhibition in assay [19] and in assay [20] were 81.2% and 0.29%, respectively.

`COc1ccc(-c2nn3ncccc3c2-c2ccnc(Nc3cccc(C(F)(F)F)c3)n2)cc1`: the inhibition in [1] is 4.37%; in assay [2], 1.37%; in [3], 0.9%; in [4] it was 4.06%; in assay [5] it was 1.46%; in assay [6] it was -1.61%. Also, the inhibition in [7] is 1.08%; in [8], 1.12%; in assay [9], 2.05%; in assay [10], 6.48%; in assay [11], 3.9%; in assay [12] it was 1.94%. The inhibition in assay [13] is 0.44%; in [14], 5.91%; in [15] it was -4.73%; in assay [16], 1.62%; in assay [17], 10.2%; in assay [18] it was 2.47%. In addition, the inhibition was 19.4% in [19] and 1.38% in assay [20].

The values above are taken from ChEMBL document CHEMBL1961873, “Compounds: GSK PKIS; Assays: Nanosyn kinase panel” (2012).
